molecular target: Streptavidin (Streptomyces avidinii) (UniProt P22629); experiment: streptavidin binders on small-molecule microarray, primary screen, artefact control for SMM compound annotation, biophysical, 635/667 nm fluorescence (AID 1147); conditions: streptavidin binding, higher = more signal;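 also: signal reflects streptavidin binding to arrayed compounds as a control protein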
Sequence (P22629 whole entry, looked up): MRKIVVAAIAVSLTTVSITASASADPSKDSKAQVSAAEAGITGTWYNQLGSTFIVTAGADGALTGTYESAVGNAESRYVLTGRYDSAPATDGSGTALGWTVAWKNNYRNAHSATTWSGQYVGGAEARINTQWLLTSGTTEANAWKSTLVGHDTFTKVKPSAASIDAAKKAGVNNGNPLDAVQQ

SMILES | composite z-score
COC(=O)C(CC#Cc1ccc2c(c1)[C@]1(C(=O)N2)[C@H](c2ccc(O)cc2)N2[C@H](c3ccccc3)[C@H](c3ccccc3)OC(=O)[C@H]2[C@@H]1C(N)=O)C(=O)OC | -1.42
C=CCNC(=O)[C@H]1[C@@H]2C(=O)O[C@@H](c3ccccc3)[C@@H](c3ccccc3)N2[C@@H](c2ccc(OCCO)cc2)[C@]12C(=O)N(C(=O)OCCOC)c1ccc(C#CC3=CCCCC3)cc12 | 0.716
COC(=O)[C@@]1(Cc2ccccc2)[C@H]2c3cc(C(=O)N(C)C)n(Cc4ccccn4)c3C[C@H]2CN1C(=O)c1ccccc1 | 2.27
O=C(Nc1cc(Br)ccc1C(=O)NCc1cccc(O)c1)c1ccccc1 | 0.827
NCCCCCCNC(=O)[C@H]1C[C@H]2C(=O)N3CCC[C@H]3C(=O)N2[C@H]1c1ccc(O)cc1 | 0.0381
C#CCNS(=O)(=O)N(C)C | 0.0573
CCCC=C(CCC)[C@@H](NS(=O)(=O)CC)c1ccccc1 | 1.08
CN(C)CCCCCCNC(=O)[C@@H]1C[C@@H]2C(=O)NCC(=O)N2[C@@H]1c1ccc(O)cc1 | 0.28
NC(=O)NCC#Cc1ccc2c(c1)[C@]1(C(=O)N2)[C@H](c2ccc(O)cc2)N2[C@H](c3ccccc3)[C@H](c3ccccc3)OC(=O)[C@H]2[C@@H]1C(N)=O | -0.928
COCCCNC(=O)[C@@]1(C)c2ccccc2C(=O)N(c2ccc(C)cn2)[C@H]1c1ccc(CO)cc1 | -1.4
COCCCNC(=O)[C@]1(Cc2ccccc2)N=C(c2ccc(OCCCO)cc2)O[C@@H]1c1ccccc1N=[N+]=[N-] | 0.607
CCCC=C(CCC)[C@@H](NC(=O)Cc1ccccc1)c1ccc(C(=O)OC)cc1 | 1.68
COc1ccc([Si](C)(C)[C@@H]2[C@@H](CCO)O[C@]3(C(=O)N(Cc4ccccc4)c4ccc(N5CCCCC5=O)cc43)[C@H]2C)cc1 | 0.583
COc1ccc(CCNC(=O)[C@@H]2c3ccccc3C(=O)N(Cc3ccccc3)[C@H]2c2ccc(CO)cc2)cc1 | 0.0585
O=C(CS)NCCCCCNC(=O)[C@@H]1C[C@@H]2C(=O)N3CCC[C@H]3C(=O)N2[C@@H]1c1ccc(O)cc1 | -0.23
COC(=O)[C@]1(Cc2ccccc2CN=[N+]=[N-])N=C(c2ccc(OCCCO)cc2)O[C@@H]1c1ccccc1 | -1.05
COc1ccc([Si](C)(C)[C@@H]2[C@@H](CC(=O)N(CCO)Cc3ccccc3)O[C@]3(C(=O)N(Cc4ccc(N5CCOC5=O)cc4)c4ccccc43)[C@H]2C)cc1 | 0.601
[N-]=[N+]=NCc1ccccc1C[C@]1(C(=O)NCCN2CCOCC2)N=C(c2ccc(OCCCO)cc2)O[C@H]1c1ccccc1 | -0.0127
COC(=O)[C@H]1N=C(c2ccc(OCCCO)cc2)O[C@H]1c1ccccc1CN=[N+]=[N-] | -0.129

test system: not listed separately; experiment: small-molecule binders of probe aInhba, primary screen, biochemical, small-molecule microarray, 635/667 nm fluorescence (AID 1148); conditions: higher = more signal;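 also: score merges 667nm spot fluorescence with signal-to-noise for antibody binding to printed compounds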

SMILES | composite z-score
CC(C)[Si](C#C[Si](C(C)C)(C(C)C)C(C)C)(O[C@H](C)c1cn(Cc2cccc(Cl)c2)nn1)C(C)C | -0.101
CC(C)(C)OC(=O)CC[C@]1(C(=O)N2CCCCC2)N=C(c2ccc(OCCCO)cc2)O[C@H]1c1ccccc1CN=[N+]=[N-] | 0.927
CCOC(=O)C[C@H]1[C@H](OC(=O)Cc2ccc3c(c2)OCO3)[C@@H](NC(=O)c2ccccc2)c2cc(OCCCO)ccc2N1C(=O)c1ccc2ccccc2n1 | -0.0418
CC(C)CCC[C@@H](C)[C@H]1CC[C@@]2(C)C3=C(CC[C@]12C)[C@@]1(C)CC[C@H](OC(=O)c2ccc(N)cc2)C(C)(C)C1CC3 (some centres undefined) | -0.208
C=CCC(OC(C)=O)[C@@H]1[C@@H](N(Cc2cccc3ccccc23)C(=O)c2ccc(C)cc2)c2cc(OCCCO)ccc2N1C(=O)c1ccc2ccccc2c1 (some centres undefined) | 0.0797
COC(=O)C(CC#Cc1ccc2c(c1)[C@]1(C(=O)N2)[C@H](c2ccccc2OCCO)N2[C@H](c3ccccc3)[C@H](c3ccccc3)OC(=O)[C@H]2[C@@H]1C(=O)Nc1nc2ccccc2s1)C(=O)OC | 0.0633
C=CCOC(=O)[C@@H]1[C@H]2C(=O)O[C@H](c3ccccc3)[C@H](c3ccccc3)N2[C@H](c2ccc(OCCOC(=O)[C@@H]3C[C@@H]4C(=O)N5CCC[C@H]5C(=O)N4[C@@H]3c3cccc(OCCO)c3)cc2)[C@@]12C(=O)Nc1ccc(I)cc12 | -0.0221
COc1ccc(C(=O)Nc2ccc(CN3C(=O)[C@]4(O[C@H](CCn5cc([C@H](O)c6ccccc6)nn5)[C@@H]([Si](C)(C)c5ccc(OC)cc5)[C@@H]4C)c4ccccc43)cc2)cc1 | -0.0044
CN(C)C(=O)[C@@]1(CCC(=O)OC(C)(C)C)N=C(c2ccc(OCCCO)cc2)O[C@H]1c1ccccc1N=[N+]=[N-] | 0.277
COCCOC(=O)N1C(=O)[C@@]2(c3cc(C#CCCO)ccc31)[C@H](C(=O)NC[C@H](O)c1ccccc1)[C@H]1C(=O)O[C@H](c3ccccc3)[C@H](c3ccccc3)N1[C@@H]2c1ccccc1OCCO | 0.413
COc1ccc([Si](C)(C)[C@H]2[C@H](CCO)O[C@@]3(C(=O)N(Cc4cccc(N5CCOC5=O)c4)c4ccccc43)[C@@H]2C)cc1 | -0.0736
CN(C)CCCC[C@@H]1NC(=O)[C@H]2C[C@@H](C(=O)NCCCCCCNC(=O)CS)[C@@H](c3ccc(O)cc3)N2C1=O | -0.224
CC(C)=CCCC(C)=CC(O)C1C=CC2C(=O)N(c3ccccc3)C(=O)C2N1Nc1ccc([N+](=O)[O-])cc1 (centres undefined) | 0.077
COC(=O)[C@@]1(Cc2ccc(OC)cc2)[C@H]2c3cc(C(=O)N(C)C)n(Cc4cc(F)c(F)c(F)c4)c3C[C@H]2CN1C(=O)c1ccccc1 | 0.528
COCCOC(=O)N1C(=O)[C@@]2(c3cc(C#CCC(C(=O)OC)C(=O)OC)ccc31)[C@H](C(=O)N1CCCCCCC1)[C@H]1C(=O)O[C@H](c3ccccc3)[C@H](c3ccccc3)N1[C@@H]2c1ccc(O)cc1 | 1.22
[N-]=[N+]=Nc1ccccc1[C@H]1OC(c2ccc(OCCCO)cc2)=N[C@@]1(Cc1ccccc1)C(=O)NCc1ccccc1 | 0.0301
COC(=O)C(CC#Cc1ccc2c(c1)[C@]1(C(=O)N2)[C@H](c2ccc(O)cc2)N2[C@H](c3ccccc3)[C@H](c3ccccc3)OC(=O)[C@H]2[C@@H]1C(N)=O)C(=O)OC | -0.153
C=CCNC(=O)[C@H]1[C@@H]2C(=O)O[C@@H](c3ccccc3)[C@@H](c3ccccc3)N2[C@@H](c2ccc(OCCO)cc2)[C@]12C(=O)N(C(=O)OCCOC)c1ccc(C#CC3=CCCCC3)cc12 | 0.18

SMILES | composite z-score
COC(=O)[C@@]1(Cc2ccccc2)[C@H]2c3cc(C(=O)N(C)C)n(Cc4ccccn4)c3C[C@H]2CN1C(=O)c1ccccc1 | 0.38
O=C(Nc1cc(Br)ccc1C(=O)NCc1cccc(O)c1)c1ccccc1 | 0.129
NCCCCCCNC(=O)[C@H]1C[C@H]2C(=O)N3CCC[C@H]3C(=O)N2[C@H]1c1ccc(O)cc1 | 0.0047
C#CCNS(=O)(=O)N(C)C | -0.222
CCCC=C(CCC)[C@@H](NS(=O)(=O)CC)c1ccccc1 | 0.279
CN(C)CCCCCCNC(=O)[C@@H]1C[C@@H]2C(=O)NCC(=O)N2[C@@H]1c1ccc(O)cc1 | -0.102
NC(=O)NCC#Cc1ccc2c(c1)[C@]1(C(=O)N2)[C@H](c2ccc(O)cc2)N2[C@H](c3ccccc3)[C@H](c3ccccc3)OC(=O)[C@H]2[C@@H]1C(N)=O | -0.105
COCCCNC(=O)[C@@]1(C)c2ccccc2C(=O)N(c2ccc(C)cn2)[C@H]1c1ccc(CO)cc1 | -0.202
COCCCNC(=O)[C@]1(Cc2ccccc2)N=C(c2ccc(OCCCO)cc2)O[C@@H]1c1ccccc1N=[N+]=[N-] | -0.0136
CCCC=C(CCC)[C@@H](NC(=O)Cc1ccccc1)c1ccc(C(=O)OC)cc1 | 0.376
COc1ccc([Si](C)(C)[C@@H]2[C@@H](CCO)O[C@]3(C(=O)N(Cc4ccccc4)c4ccc(N5CCCCC5=O)cc43)[C@H]2C)cc1 | 0.0446
COc1ccc(CCNC(=O)[C@@H]2c3ccccc3C(=O)N(Cc3ccccc3)[C@H]2c2ccc(CO)cc2)cc1 | -0.0195
O=C(CS)NCCCCCNC(=O)[C@@H]1C[C@@H]2C(=O)N3CCC[C@H]3C(=O)N2[C@@H]1c1ccc(O)cc1 | -0.0313
COC(=O)[C@]1(Cc2ccccc2CN=[N+]=[N-])N=C(c2ccc(OCCCO)cc2)O[C@@H]1c1ccccc1 | -0.0407
COc1ccc([Si](C)(C)[C@@H]2[C@@H](CC(=O)N(CCO)Cc3ccccc3)O[C@]3(C(=O)N(Cc4ccc(N5CCOC5=O)cc4)c4ccccc43)[C@H]2C)cc1 | 0.027
[N-]=[N+]=NCc1ccccc1C[C@]1(C(=O)NCCN2CCOCC2)N=C(c2ccc(OCCCO)cc2)O[C@H]1c1ccccc1 | 0.364
COC(=O)[C@H]1N=C(c2ccc(OCCCO)cc2)O[C@H]1c1ccccc1CN=[N+]=[N-] | 0.11

— PubChem BioAssay
